Laboratory results: PubChem BioAssay (NCATS)
Inconclusive results are not listed. The source made the active and inactive calls. Calls come from the whole dose curve; as a rule, active = well fitted curve in the direction sought with a large enough effect; inconclusive = small, poorly fitted or top-dose-only effect, or another doubt; inactive = no such curve, though single readings can be large; an effect the other way counts as inactive or inconclusive.

What was measured:
[1] = molecular target: Calcium and integrin-binding protein 1 (Homo sapiens) (UniProt Q99828); experiment: Primary qHTS for Identification of Calcium Integrin Binding Protein 1 (CIB1) Competitor (AID 1508620);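 note: GST tagged CIB1 binding a fluorescein labelled alphaIIb integrin peptide tracer; top concentration of the series differs between compounds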
In short: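 CIB1-GST (1 uM final) and compound incubated 15 min at room temperature before adding FITC-alphaIIb peptide tracer (100 nM final). Competition for binding read by fluorescence polarization (ex 480, em 540) after another 15 min at room temperature.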

[2] = Primary qHTS for inhibitors of nuclear receptor binding SET domain protein 2 (NSD2) in an isogenic RCH-ACV NSD2 p.E1099K mutant (9B) (AID 1645876); note: nearly all actives have a fitted effect of over 70% in size
[3] = Primary qHTS for inhibitors of nuclear receptor binding SET domain protein 2 (NSD2) in an RCH-ACV wild type WT cells (2C) (AID 1645877); note: nearly all actives have a fitted effect of over 70% in size
% is set by controls: 0 for no effect and ±100 for the full control effect.

Calcium and integrin-binding protein 1 (Homo sapiens), sequence (Q99828 whole entry, looked up): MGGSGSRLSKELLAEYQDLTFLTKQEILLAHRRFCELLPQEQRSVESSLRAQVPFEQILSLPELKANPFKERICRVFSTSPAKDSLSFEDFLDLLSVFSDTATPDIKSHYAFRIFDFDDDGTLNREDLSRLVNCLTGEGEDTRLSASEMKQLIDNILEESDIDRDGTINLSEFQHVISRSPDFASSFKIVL

Cc1nc(-c2cccnc2)sc1C(=O)Nc1ccccc1-c1cn2c(CN3CCOCC3)csc2n1
inactive: Potency [1] | Potency [2] | Potency [3]

CC(=O)OCC1OC(O[C@H]2CC[C@@]3(C)C(CC[C@]4(C)C3CC=C3[C@@H]5CC(C)(C)CC[C@]5(C(=O)O)CC[C@]34C)[C@]2(C)CO)C(O)C(O)C1OC1OC(C)C(O)C(OC2OCC(O)C(O)C2O)C1O (some centres not stated)
inactive: Potency [1] | activity change, negative = viability loss [2] -15.5% [at 9.23 µM] | activity change, negative = cell killing [3] -24% [at 9.23 µM]

COC(=O)C(CC1(O)c2ccccc2N2C(=O)C(C)(C)N(O)C21)n1cnc2ccccc2c1=O (configuration not stated)
inactive: Potency [1] | Potency [2] | Potency [3]

C=C(CC/C=C(\C)C(=O)O)C1(O)CC=C(C)CC1 (configuration not stated)
inactive: Potency [1] | Potency [2] | Potency [3]

CC1(C)CC[C@]2(C(=O)O[C@@H]3O[C@H](CO)[C@@H](O)[C@H](O)[C@H]3O)CC[C@]3(C)C(=CCC4[C@@]5(C)CC[C@H](O[C@@H]6O[C@H](C(=O)O)[C@@H](O[C@@H]7O[C@H](CO)[C@@H](O)[C@H](O)[C@H]7O)[C@H](O)[C@H]6O)C(C)(C)C5CC[C@]43C)C2C1 (some centres not stated)
inactive: Potency [1] | outcome [2] inactive [at 9.23 µM] | activity change, negative = cell killing [3] 2.22% [at 9.23 µM]

C=CC(C)(CC/C=C(\C)C(=O)OC[C@H]1O[C@@H](OC(C)(C=C)CC/C=C(\C)C(=O)O[C@H]2[C@H](O)[C@@H](O)[C@H](OC(C)(C=C)CC/C=C(\C)C(=O)O)O[C@@H]2CO)[C@H](O)[C@@H](O)[C@@H]1O)O[C@@H]1O[C@H](CO)[C@@H](O)[C@H](O)[C@H]1O (some centres not stated)
inactive: Potency [1] | activity change, negative = viability loss [2] -1.17% [at 9.23 µM] | outcome [3] inactive [at 9.23 µM]

COC1OC(OC)C(O)(CCC2(C)C(C)CCC3(C)C2CC(O)C(O)C32CO2)C1O (configuration not stated)
inactive: Potency [1] | Potency [2] | Potency [3]

COc1cc(/C=C/C(=O)OC[C@H]2O[C@@H](OC3CC(C)=C(C(=O)O)C(C)(C)C3)[C@H](O)[C@@H](O)[C@@H]2O)cc(OC)c1O (some centres not stated)
inactive: Potency [1] | Potency [2] | Potency [3]

C=CC1(C)CC2CCC3C(C)(C(=O)O)CCCC3(C)C2=CC1=O (configuration not stated)
inactive: Potency [1] | Potency [2] | Potency [3]

CC(=O)/C=C/[C@H]1[C@](C)(O)[C@@H](O)[C@H](O)C2C(C)(C)CCC[C@@]21C (some centres not stated)
inactive: Potency [1] | Potency [2] | Potency [3]

CC1(C)OC(=O)C=C[C@@]2(C)C1CC(=O)[C@]1(C)C2CC[C@@]2(C)[C@H](c3ccoc3)OC(=O)[C@H]3O[C@]321 (some centres not stated)
inactive: Potency [1] | Potency [2] | Potency [3]

CC1(C)C[C@H](O)C[C@@]2(C)[C@H]1[C@H](O)C=C1COC(=O)[C@@]12O
inactive: Potency [1] | Potency [2] | Potency [3]

NC(=O)NCCCC(NC(=O)Cc1ccccc1)C(=O)O (configuration not stated)
inactive: Potency [1] | Potency [2] | Potency [3]

C[C@@H]1C(=O)O[C@H]2[C@H]1CC[C@@]1(C)C(=O)C=C[C@@](C)(O)[C@H]21
inactive: Potency [1] | Potency [2] | Potency [3]

CC1=C(C(=O)OC2OC(COC3OC(CO)C(O)C(O)C3O)C(O)C(O)C2O)C(C)(C)CCC1 (configuration not stated)
inactive: Potency [1] | Potency [2] | Potency [3]

CC1(C)C(=O)CCC2(C)C1C(O)C=C1COC(=O)C12O (configuration not stated)
inactive: Potency [1] | Potency [2] | Potency [3]

CC(O)C(O)/C=C/C=C/C(=O)O[C@@H]1C=C(C(=O)O)[C@](O)(CO)[C@@]2(C)CCCC(C)(C)[C@H]12 (some centres not stated)
inactive: Potency [1] | Potency [2] | Potency [3]

C=C1CC23CC1CCC2C12OC(=O)C(C)(C(O)CC1O)C2C3C(=O)O (configuration not stated)
inactive: Potency [1] | Potency [2] | Potency [3]

CC1=C(CO)C2(C)CCCC(C)(C)C2C(O)C1O (configuration not stated)
inactive: Potency [1] | Potency [2] | Potency [3]

CC1=C(C)C(=O)OC(C(C)C2C(O)CC3C4C5OC5C5(O)CC(OC6OC(CO)C(OC7OC(C)C(O)C(O)C7O)C(O)C6O)CC(O)C5(C)C4CCC32C)C1 (configuration not stated)
inactive: Potency [1] | Potency [2] | Potency [3]

COc1cc2c(cc1O)CC(O)(CO)C(CO)C2c1ccc(OC2OC(CO)C(O)C(O)C2O)c(OC)c1 (configuration not stated)
inactive: Potency [1] | Potency [2] | Potency [3]

C=C1CCC(OC(C)=O)C2(C)CC3OC(=O)C(C)=C3CC12 (configuration not stated)
inactive: Potency [1] | Potency [2] | Potency [3]

CCC(C)C(=O)OC[C@H]1O[C@H](O[C@H]2O[C@H](CO)[C@@H](O)[C@H](O)[C@H]2O)[C@H](O)[C@@H](O)[C@@H]1O (some centres not stated)
inactive: Potency [1] | Potency [2] | Potency [3]

CC(=O)OCC(Cc1ccccc1)NC(=O)C(Cc1ccccc1)NC(=O)c1ccccc1 (configuration not stated)
inactive: Potency [1] | Potency [2] | Potency [3]

CC1(C)CC[C@]2(C(=O)OC3OC(CO)C(O)C(O)C3O)CC[C@]3(C)C(=CCC4[C@@]5(C)C[C@@H](O)[C@H](OC6OC(C(=O)O)C(O)C(O)C6O)C(C)(C)C5CC[C@]43C)[C@@H]2C1 (some centres not stated)
inactive: Potency [1] | activity change, negative = viability loss [2] -7.32% [at 9.23 µM] | activity change, negative = cell killing [3] -10.4% [at 9.23 µM]

C/C(CO)=C1/CCC23COC(C2)C(O)(C(=O)O)CCC13 (configuration not stated)
inactive: Potency [1] | Potency [2] | Potency [3]

O=C(OCC(O)CO[C@@H]1O[C@H](C(=O)O)[C@@H](O)[C@H](O)[C@H]1O)c1ccccc1 (some centres not stated)
inactive: Potency [1] | Potency [2] | Potency [3]

CC(C)=CCC[C@](C)(O[C@@H]1O[C@H](CO[C@@H]2OC[C@H](O)[C@H](O)[C@H]2O)[C@@H](O)[C@H](O)[C@H]1O)[C@H]1CC[C@]2(C)[C@@H]1[C@H](O)C[C@@H]1[C@@]3(C)CC[C@H](O[C@@H]4O[C@H](CO)[C@@H](O)[C@H](O)[C@H]4O[C@@H]4O[C@H](CO)[C@@H](O)[C@H](O)[C@H]4O)C(C)(C)[C@@H]3CC[C@]12C
inactive: Potency [1] | Potency [2] | Potency [3]

COC(=O)C1C(c2ccc(O)cc2)C(C(=O)O)C1c1ccc(O)cc1 (configuration not stated)
inactive: Potency [1] | Potency [2] | Potency [3]

COC(=O)C1=CO[C@@H](O[C@@H]2O[C@H](CO)[C@@H](O)[C@H](O)[C@H]2O)[C@@H]2[C@@H](C)[C@@H](O)C(O)[C@H]12 (some centres not stated)
inactive: Potency [1] | Potency [2] | Potency [3]

C=C1CC[C@H]2[C@@](C)(CCC(OC3OC(CO)C(O)C(O)C3O)[C@@]2(C)CO)C1C(=O)CC1=CCOC1=O (some centres not stated)
inactive: Potency [1] | Potency [2] | Potency [3]

C[C@H](/C=C/[C@@]1(O)[C@H](C)CC(=O)CC1(C)C)O[C@@H]1O[C@H](CO[C@@H]2OC[C@@H](O)[C@H](O)[C@H]2O)[C@@H](O)[C@H](O)[C@H]1O
inactive: Potency [1] | Potency [2] | Potency [3]

C[C@@]12CC3(S(=O)(=O)O)OC(O1)[C@]1(COC(=O)c4ccccc4)[C@H]3C[C@]21O[C@@H]1O[C@H](CO)[C@@H](O)[C@H](O)[C@H]1O
inactive: Potency [1] | Potency [2] | Potency [3]

CC(=O)O[C@@H](C[C@@H]1C=C(C)C(=O)O1)[C@H](C)[C@H]1CCC2[C@@]3(C)CC[C@H](O[C@@H]4O[C@H](CO)[C@@H](O)[C@H](O)[C@H]4O[C@@H]4O[C@@H](C)[C@H](O)[C@@H](O)[C@H]4O)C(C)(C)C3CC[C@@]2(C)[C@@]12COC(=O)C2 (some centres not stated)
inactive: Potency [1] | activity change, negative = viability loss [2] -3.49% [at 9.23 µM] | activity change, negative = cell killing [3] -8.37% [at 9.23 µM]

C/C(=C/CO)CC[C@H]1[C@]2(C)C[C@H](O)CC(C)(C)[C@H]2CC[C@]1(C)O
inactive: Potency [1] | Potency [2] | Potency [3]

COC(=O)C1=COC(OC2OC(CO)C(O)C(O)C2O)C2C(C)C(OC(C)=O)C(OC(=O)c3ccccc3)C12 (configuration not stated)
inactive: Potency [1] | Potency [2] | Potency [3]

CC(C)CC(=O)OC[C@@]1(O)C[C@@]23CC[C@H]4[C@@](C)(CCC[C@@]4(C)C(=O)O)[C@@H]2CC[C@@H]1C3
inactive: Potency [1] | Potency [2] | Potency [3]

C=C(C)C1CCC2(C(=O)OC3OC(COC4OC(CO)C(O)C(O)C4O)C(OC4OC(C)C(O)C(O)C4O)C(O)C3O)CCC3(C(=O)O)C(CCC4C5(C)CCC(=O)C(C)(C)C5CCC43C)C12 (configuration not stated)
inactive: Potency [1] | outcome [2] inactive [at 9.23 µM] | outcome [3] inactive [at 9.23 µM]

O=C(OC[C@H]1O[C@H](O[C@H]2CO[C@H](CO)[C@@H](O)[C@@H]2O)[C@H](O)[C@@H](O)[C@H]1O)c1ccccc1
inactive: Potency [1] | Potency [2] | Potency [3]

CC1CCC23COC(=O)C2=CC(O)CC3C1(C)CCc1ccoc1 (configuration not stated)
inactive: Potency [1] | Potency [2] | Potency [3]

CC1=CC(=O)CC(C)(C)C1CO[C@@H]1O[C@H](CO)[C@@H](O)[C@H](O)[C@H]1O (some centres not stated)
inactive: Potency [1] | Potency [2] | Potency [3]

C=CC(C)(C)C12Nc3c(ccc4c3OC(C)(C)C=C4)C1(O)CC1C(=O)N3CCCC3C(=O)N12 (configuration not stated)
inactive: Potency [1] | Potency [2] | Potency [3]

COc1cc(C(=O)OCC2=CCC3C(C(=O)O)=COC(O[C@@H]4O[C@H](CO)[C@@H](O)[C@H](O)[C@H]4O)C23)ccc1O (some centres not stated)
inactive: Potency [1] | Potency [2] | Potency [3]

OCC(O)C(c1c[nH]c2ccccc12)c1c[nH]c2ccccc12 (configuration not stated)
inactive: Potency [1] | Potency [2] | Potency [3]

NC(=O)[C@H](Cc1ccccc1)NC(=O)[C@H](CCCN=C(N)N)NC(=O)C12CC3CC(CC(C3)C1)C2
inactive: Potency [1] | activity change, negative = viability loss [2] -0.15% [at 9.23 µM] | activity change, negative = cell killing [3] 0.0232% [at 9.23 µM]

C[C@@H]1C(=O)O[C@H](C)[C@H]1C[C@@H](O)[C@](C)(O)[C@H]1CC[C@@]2(O)C3=CC(=O)[C@@H]4C[C@@H](O)[C@@H](O)C[C@]4(C)C3CC[C@]12C (some centres not stated)
inactive: Potency [1] | Potency [2] | Potency [3]

COCC1OC(OC(C)(C)C2CCC3(C)C=C(C4CCC5C4(C)CC(O)C4OC(C(C)(C)O)CCC45C)CCC3O2)C(NC(C)=O)C(O)C1O (configuration not stated)
inactive: Potency [1] | Potency [2] | Potency [3]

CC(C)=CCC/C(C)=C/CO[C@@H]1O[C@H](CO[C@@H]2OC[C@](O)(CO)[C@H]2O)[C@@H](O)[C@H](O)[C@H]1O
inactive: Potency [1] | Potency [2] | Potency [3]

CC(C/C=C/C(C)(C)O)C1CCC(C)(O)C(O)C1 (configuration not stated)
inactive: Potency [1] | Potency [2] | Potency [3]
